Results as given in article PMC11062922 (Nature Chemical Biology, 2023).
Like-named read-outs stand apart in the source and are kept apart here.

What was measured:
Parameters in all cases: species or system human, MV4-11 + K-562 + COLO205 + SK-N-BE2 + OVCAR-8
EPHA5 = conditions: read-out: apparent Kd, compound concentrations: 100 nM and 1000 nM (sheet 'Samples'), n = 1
CDK16 = conditions: read-out: apparent Kd; compound concentrations:100 nM and 1000 nM (sheet 'Samples'); n = 1
MAPK10 = conditions: read-out: apparent Kd, n = 1
MAPK9 = conditions: read-out: apparent Kd, n = 1
MARK3 = conditions: read-out: apparent Kd; compound concentrations:100 nM and 1000 nM (sheet 'Samples'); n = 1
RPS6KA4 = conditions: read-out: apparent Kd; compound concentrations:100 nM and 1000 nM (sheet 'Samples'); n = 1
STK4 = conditions: read-out: apparent Kd, n = 1
ATM = conditions: read-out: apparent Kd; compound concentrations: 100 nM and 1000 nM (sheet 'Samples'), CATDS: 0.23427621692245501; n = 1
CAMKK2 = conditions: read-out: apparent Kd; compound concentrations: 100 nM and 1000 nM (sheet 'Samples'), CATDS: 1.7496919808973301E-2; n = 1
EPHA4 = conditions: read-out: apparent Kd, compound concentrations: 100 nM and 1000 nM (sheet 'Samples'), n = 1
EPHB2 = conditions: read-out: apparent Kd, compound concentrations: 100 nM and 1000 nM (sheet 'Samples'), n = 1
EPHB4 = conditions: read-out: apparent Kd, compound concentrations: 100 nM and 1000 nM (sheet 'Samples'), n = 1
PIP4K2C = conditions: read-out: apparent Kd; compound concentrations: 100 nM and 1000 nM (sheet 'Samples'), CATDS: 1.61438790686462E-2; n = 1
PRKACB = conditions: read-out: apparent Kd; compound concentrations: 100 nM and 1000 nM (sheet 'Samples'), CATDS: 1.8562598651845501E-2; n = 1
PRKAG2 = conditions: read-out: apparent Kd, compound concentrations: 100 nM and 1000 nM (sheet 'Samples'), n = 1
TNK1 = conditions: read-out: apparent Kd, compound concentrations: 100 nM and 1000 nM (sheet 'Samples'), n = 1
CHEK1 = conditions: read-out: apparent Kd; compound concentrations: 100 nM and 1000 nM (sheet 'Samples'), CATDS: 3.6585074112693398E-2; n = 1
[1] = compound concentrations:100 nM and 1000 nM (sheet 'Samples')

`Cl.Cn1cc(C2=C(c3c4n(c5ccccc35)CCNC4)C(=O)NC2=O)c2ccccc21` [RO0318365-001] showed a potency estimated from few doses (EPHA5; CATDS: 5.66388945901121E-2) of 1210 nM.
`COc1cc[nH]c1/C=C1\C(=O)Nc2ccc(F)c(C#C[C@@H](O)[C@@H](N)[C@@H](C)O)c21` [RO0283120-000] was tested, and the potency estimated from few doses (CDK16) was 235 nM, the potency estimated from few doses (MAPK10; [1]) was 654 nM and the potency estimated from few doses (MAPK9; [1]) was 321 nM. It also gave a potency estimated from few doses (MARK3) of 528 nM, a potency estimated from few doses (RPS6KA4) of 421 nM and a potency estimated from few doses (STK4; [1]) of 765 nM.
For `CN(C)c1ccc2c(c1)/C(=C/Nc1ccc(S(N)(=O)=O)cc1)C(=O)N2` [GW416469X], the potency estimated from few doses (STK4; compound concentrations: 100 nM and 1000 nM (sheet 'Samples'), CATDS: 7.4915408427864094E-2) was 1510 nM.
`O=C1N=C(NCCc2cccs2)S/C1=C\c1ccc2ncccc2c1` [RO4508348-000] was tested, and the potency estimated from few doses (ATM) was 314 nM.
For `Nc1nccc(-c2ccc3c(N)n[nH]c3c2)n1` [GSK1034945A], the potency estimated from few doses (MARK3) was 1040 nM.
With `Cl.Cn1c(=O)c(Cc2ccccc2F)cc2cnc(NC3CCOCC3)nc21` [RO3305377-001] the potency estimated from few doses (CAMKK2) was 1640 nM, the potency estimated from few doses (EPHA4; CATDS: 2.0796665862367499E-2) was 1010 nM and the potency estimated from few doses (EPHA5; CATDS: 2.9701717682633799E-2) was 481 nM. The potency estimated from few doses (EPHB2; CATDS: 2.7488679205580801E-2) was 555 nM, the potency estimated from few doses (EPHB4; CATDS: 3.5368678995808499E-2) was 357 nM and the potency estimated from few doses (MAPK10; compound concentrations: 100 nM and 1000 nM (sheet 'Samples'), CATDS: 2.2981904071827101E-2) was 800 nM. The potency estimated from few doses (MAPK9; compound concentrations: 100 nM and 1000 nM (sheet 'Samples'), CATDS: 2.8205864879245399E-2) was 529 nM, the potency estimated from few doses (PIP4K2C) was 2170 nM and the potency estimated from few doses (PRKACB) was 1370 nM. For the same compound, the potency estimated from few doses (PRKAG2; CATDS: 2.6904980441579199E-2) was 578 nM and the potency estimated from few doses (TNK1; CATDS: 3.75321125845825E-2) was 325 nM.
Work on `CNCC1CCn2c(c(C3=C(c4cn(C)c5ccccc45)C(=O)NC3=O)c3ccccc32)C1` (stereo not shown) [RO0318676-000] yielded a potency estimated from few doses (CHEK1) of 754 nM, a potency estimated from few doses (EPHA4; CATDS: 2.83796334007482E-2) of 1680 nM and a potency estimated from few doses (EPHB2; CATDS: 2.91102387203203E-2) of 1530 nM. For the same compound, the potency estimated from few doses (EPHB4; CATDS: 3.3476248277138E-2) was 973 nM.
`Cn1cc(C2=C(c3ccc(OC[C@@H](O)CO)cc3)C(=O)NC2=O)c2ccccc21` [RO3208546-000] showed a potency estimated from few doses (EPHA4; CATDS: 3.51410618583008E-2) of 1520 nM, a potency estimated from few doses (EPHA5; CATDS: 3.9302113752780102E-2) of 1120 nM and a potency estimated from few doses (EPHB2; CATDS: 4.4288817418137498E-2) of 840 nM. It also gave a potency estimated from few doses (EPHB4; CATDS: 6.3567639225114006E-2) of 415 nM, a potency estimated from few doses (PRKAG2; CATDS: 4.1666716087244697E-2) of 967 nM and a potency estimated from few doses (TNK1; CATDS: 0.384256828153267) of 31.7 nM.
